From PubChem BioAssay
TRPML1 agonist = human mucolipin-1 channel agonism. Q9GZU1. TRPML1-expressing cells, Ca2+ dye fluorescence, FDSS. activation, % (no concentration beside the values). hit rate 0.12% among 410,000; in the data active = activation above about 50%; inconclusive = mostly about 30% to 49%; also: 0% is about no effect
Target sequence (Q9GZU1 whole entry, looked up): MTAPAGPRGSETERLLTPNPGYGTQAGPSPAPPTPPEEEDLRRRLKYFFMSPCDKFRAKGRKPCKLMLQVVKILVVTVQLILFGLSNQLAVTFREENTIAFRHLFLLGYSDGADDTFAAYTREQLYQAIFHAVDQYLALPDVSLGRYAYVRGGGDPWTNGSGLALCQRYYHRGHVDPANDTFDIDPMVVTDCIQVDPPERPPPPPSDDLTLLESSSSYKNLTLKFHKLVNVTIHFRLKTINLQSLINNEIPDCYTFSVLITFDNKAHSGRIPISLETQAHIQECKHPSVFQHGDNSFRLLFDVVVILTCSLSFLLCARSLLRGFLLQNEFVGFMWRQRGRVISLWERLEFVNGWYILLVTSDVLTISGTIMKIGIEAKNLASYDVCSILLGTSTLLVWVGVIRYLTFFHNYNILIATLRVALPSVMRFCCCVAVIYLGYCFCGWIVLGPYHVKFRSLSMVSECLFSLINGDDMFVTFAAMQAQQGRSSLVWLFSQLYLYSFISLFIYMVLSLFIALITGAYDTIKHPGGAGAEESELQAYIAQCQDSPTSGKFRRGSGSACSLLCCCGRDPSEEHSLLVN
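Cells: TRPML1-DL, 1X Tet inducer, ~16 h at 37 degrees C/5% CO2. Dye: ABD Ca8 no-wash + quencher, 45-90 min RT. Read: 10 s baseline, compound add, 110 s agonist phase; 54-4 EC80 (4uM final), 110 s antagonist phase.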
TRPML1 inh = blocks the human TRPML1 channel | hit rate 0.02% among 390,000 | activity change, negative = inhibition, % (no concentration beside the values) | Q9GZU1 | TRPML1-inducible cells, Ca2+ dye fluorescence, FDSS; active compounds read low; inhibition of EC80 agonist-evoked calcium signal; in the data active = activity change below about -50%; inconclusive = between about -30% and that limit;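 also: stimulus is agonist 54-4 at its EC80 concentration; % is scaled to controls: 0 for no effect and ±100 for the full control effect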
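Calcium fluorescence in TRPML1-DL cells induced overnight with Tet: a 110 s read after compound pin addition, then a 110 s antagonist read after challenge with 54-4 at 4 uM final (EC80).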
HEK293 tox = cytotoxic in the GLP-1 receptor inverse agonist counter-screen; HEK293 cAMP-luciferase reporter cells, luminescence, 24 h; Potency, µM (doses to about 38.3 µM), for inactives: at the highest dose activity change, negative = inhibition, most hits filed as inhibitors; hit rate 0.13% among 410,000;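 also: loss of luciferase light is scored as toxicity; potency is read from the fitted curve at half-maximal effect; % is scaled to controls: 0 for no effect and ±100 for the full control effect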
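Cells in DMEM/10% Nu serum/1% pen-strep, 1536-well format. Pre-incubated 12 h, dosed with 23 nL compound, incubated a further 24 h. Luciferase detection, 12 min at room temp, luminescence.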
GLP-1R inv ag = acts as inverse agonist at human GLP-1 receptor; P43220; HEK293 GLP-1R CRE-luciferase, luminescence, 24 h; GLP-1R form is constitutively active; Potency, µM (doses to about 38.3 µM), without a hit: at the highest dose activity change, negative = inhibition, usual class: inhibitors; hit rate 1.6% among 410,000; also: potency is read from the fitted curve at half-maximal effect; % is scaled to controls: 0 for no effect and ±100 for the full control effect; nearly all actives have a fitted effect of over 55% in size
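Readout was luciferase luminescence, measured 12 min after detection reagent at room temperature. Beforehand, GLP-1R reporter HEK293 cells had sat 12 h, then received compounds for 24 hr at 37 deg C.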
GLP1R ag = activates the human GLP-1 receptor | P43220 | HEK293 GLP-1R CRE-luciferase, luminescence, 4-6 h; cells express a hypersensitive GLP-1R form | Potency, µM (doses to about 45.6 µM), for the others: at the highest dose activation, hits mostly activators | hit rate 0.007% among 380,000 | AID 624172; also: potency is read from the fitted curve at half-maximal effect; % of control where 0% means no effect
* = called active by the depositor; ? = inconclusive; . = no result shown; ! = not confirmed by another sample. Rows were chosen to be rich in hits. Some 1.8% of all compounds tested hit in one or more screens of this group. Unless noted, calls follow the shape of the dose curve; as a rule, active = well fitted curve in the direction sought with a large enough effect; inconclusive = small, poorly fitted or top-dose-only effect, or another doubt; inactive = no such curve, though single readings can be large; an effect the other way counts as inactive or inconclusive.

SMILES	TRPML1 agonist	TRPML1 inh	HEK293 tox	GLP-1R inv ag	GLP1R ag
O=C(CCCn1c(=O)c2ccccc2n(Cc2ccc(F)cc2Cl)c1=O)NCCc1ccc(Cl)cc1	-1	33	-1%	10%	1%
CC(C)NCC(O)(c1ccc(Cl)cc1)c1ccc(Cl)cc1	2	10	-8%	13µM*	17%
CCOC(=O)c1c(C)[nH]c(C)c1S(=O)(=O)NCC(=O)N1CCN(c2cccc(C)c2)C(C)C1 (configuration not stated)	0	-2	0%	-22%	.
COc1cccc2c1[C@@H]1CN(CCCCn3c(=O)[nH]c4c(sc5ncc(-c6ccccc6)nc54)c3=O)C[C@@H]1CO2	-1	0	-22%	10µM*	-3%
Cc1nc2c(sc(=S)n2Cc2ccco2)c(=O)n1CC(=O)Nc1ccc(F)cc1	3	-1	1%	-5%	5%
Cc1ccc(C(=O)NC(NC(=S)Nc2ccc(S(N)(=O)=O)cc2)C(Cl)(Cl)Cl)cc1 (configuration not stated)	1	26	-25%	5.6µM*	-6%
CC1(C)c2ccccc2N2CC(=O)N[C@@]21/C=C/C=C/c1ccccc1	0	11	-9%	3.5µM*	-2%
O=C(OCC(=O)N(Cc1ccccc1)Cc1ccccc1)c1ccccc1NCCO	1	-1	4%	5.6µM*	18%
CSc1nc(C)cc(C)c1S(=O)(=O)c1ccccc1C	4	14	-3%	5µM*	-11%
CCc1ccccc1NC(=O)Nc1cc(C(=O)NCc2ccc(OC)cc2)ccc1N1CCCC1	0	26	1%	3%	.
Cc1cc(C)c2nc(N(CCCN(C)C)C(=O)c3ccc(S(=O)(=O)N4CC(C)OC(C)C4)cc3)sc2c1 (configuration not stated)	0	-14	11%	10µM*	-8%
O=C(NCc1ccccn1)c1cc(-c2ccc(-c3ccccc3)cc2)nc2ccccc12	1	15	-8%	2µM*	3%
CCCCN1CC(COCc2ccccc2)Oc2cccc(OCCN3C(=O)[C@@H]4[C@H](C3=O)C3C=C[C@H]4C3)c2S1(=O)=O (some centres not stated)	?	-21	-20%	10µM*	-1%
Cc1cccc(NC(=O)C2(C)CC3c4ccccc4C2c2ccccc23)c1C (configuration not stated)	9	-2	10%	10µM*	-14%
Cc1nc2c(-c3ccc(Cl)cc3)cnn2c(N)c1-c1ccc(F)cc1	1	-14	3%	?	-2%
COc1ccccc1NC(=O)Nc1nc(CC(=O)N2CCN(c3ccccc3F)CC2)cs1	0	-16	-12%	10µM*	-1%
COc1ccc2ccccc2c1-c1sc(Nc2ccccc2)n[n+]1-c1ccc(F)cc1	10	47	5µM*	?	-2%
Cc1ccc(NC(=O)/C=C/c2ccco2)cc1S(=O)(=O)N1CCCCCC1	1	-1	-19%	10µM*	10%
O=C(Nc1ccccc1)[C@@H]1CC=C[C@@H]2CCN(C3CC3)C(=O)[C@@H]21	-1	.	.	.	.
O=C(NCc1ccc(F)cc1)C1CCN(S(=O)(=O)c2ccc(Br)s2)CC1	0	1	-7%	10µM*	6%
COc1ccc(-c2nc(CN3CCN(Cc4ccccc4)CC3)c(C)o2)cc1	0	2	-10%	?	7%
c1csc(-c2nc(NCC3CCCO3)c3ccccc3n2)c1 (configuration not stated)	-1	-3	-12%	?	16%
CCOC(=O)c1c(C)c(C(=O)NCc2cccs2)c(C)n1C	0	-57*	4%	1%	?
CN(C(=O)c1ccc(-c2ccccc2)cc1)C1CCCCC1	1	-12	1%	10µM*	19%
CC(=O)Nc1ccc(S(=O)(=O)NC(C)C(=O)NCC(c2ccco2)N2CCCCC2)cc1 (configuration not stated)	-1	11	1%	7%	6%
SMILES	TRPML1 agonist	TRPML1 inh	HEK293 tox	GLP-1R inv ag	GLP1R ag
CCOC(=O)c1cc(-c2ccc(F)cc2)n(CCC(=O)Nc2ccccc2OC)c1C	2	20	-3%	10µM*	.
CN(CC/C=C1/c2ccccc2CSc2ccccc21)CCCO	1	14	?	5.6µM*	2%
COc1cc(C2CC(=O)N(Cc3ccc(F)cc3)c3ccccc3S2)cc(OC)c1OC (configuration not stated)	3	47	4%	11µM*	-7%
Cc1ccc2onc(CNC(=O)Nc3cc(F)ccc3F)c2c1	1	-9	3%	?	.
CC(C)C1C(=O)N(Cc2cn(Cc3ccco3)nn2)CCS(=O)(=O)N1Cc1ccc(-c2ccc(Cl)cc2)cc1 (configuration not stated)	4	-6	?	4µM*	4%
C/C=C(/C)C(=O)O[C@@H]1c2c(ccc3ccc(=O)oc23)O[C@@H]1C(C)(C)OC(=O)/C(C)=C\C	2	37	5%	13µM*	-1%
O=C(Nc1ccc2nc(SCC(=O)N3CCOCC3)sc2c1)c1ccccc1Cl	2	-22	-20%	-25%	.
O=C(CNC(=S)N(Cc1ccccc1)Cc1ccccc1F)NCCc1ccc(Cl)cc1	5	-6	-29%	4µM*	8%
CCCCCCCCN(CCCCCCCC)c1ccc(/C=C/c2ccnc3ccccc23)cc1	0	.	.	.	.
Cc1ccccc1CN1CCN(S(C)(=O)=O)CC1	-1	14	6%	5%	1%
CCC(=O)N1CCc2cc(Br)cc(S(=O)(=O)N(CC)Cc3ccccc3)c21	-1	24	0%	15%	0%
CCc1ccc(CN2CCC(Oc3ccc(C(=O)N4CCCCC4)cc3)CC2)cc1	0	31	?	?	8%
CC(C)C(=O)NC(c1cccc([N+](=O)[O-])c1)c1ccc2cccnc2c1O (configuration not stated)	3	25	2.5µM*	?	-14%
Cc1nc(-c2ccc(NC(=O)c3ccco3)cc2)cs1	2	40	24%	1µM*	-6%
COc1ccc(/C=C/C(=O)c2ccc(C)c([N+](=O)[O-])c2)cc1O	2	17	?	-94%	-45%
Cc1ccc(S(=O)(=O)N2CCCCC2)cc1NC(=O)CNC(C)c1ccc(Cl)c(Cl)c1 (configuration not stated)	0	16	-17%	2.8µM*	-5%
CCOC(=O)c1cc(-c2ccc(C)cc2)nn1Cc1ccccc1	0	8	4%	?	4%
Cc1ccccc1CCNC(=O)c1ccc2c(c1)nc1n2CCCCC1	2	-15	7%	?	.
C=CCC[C@H](Cc1ccc(F)cc1)C(=O)O[C@H](CNC(=O)[C@@H](CC=C)CC(=O)N(CCO)Cc1ccccc1)c1ccccc1	2	12	?	?	-2%
O=C1c2ccsc2SCCN1Cc1c(Cl)cccc1Cl	3	-3	-11%	2.5µM*	-24%
Cc1ccc(C2CC(c3ccc(Br)cc3)=NN2C(=O)CSC2=NN3CCCC(=O)N=C3S2)cc1 (configuration not stated)	-1	5	-17%	4.5µM*	-1%
Cc1ccc(S(=O)(=O)N(C)CCN(C)c2nc(-c3cccs3)nc3ccccc23)cc1	0	.	.	.	.
O=C(CCCN1C(=O)/C(=C\c2ccccc2)SC1=S)Nc1ccc(O)cc1	4	17	10µM*	?	-3%
Cc1nc2ccn(Cc3cccnc3)c(=O)c2cc1C(=O)N1CCN(c2ccc(F)cc2)CC1	3	14	10%	8%	.
Cc1ccc2nc(-c3ccc(NS(C)(=O)=O)cc3)cc(-c3ccccc3)c2c1	2	8	12%	0%	-7%
